The panel holds about 83,000 compounds, 20% with a hit somewhere; the sample as a whole holds those more often.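 Single-dose data. Exposure time 48 hours. Values below 10 considered active.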 A number with no mark means an inactive call. Activity calls are given as the source filed them.
What was measured:
Test in all cases: NCI-60 one-dose screen, 48 h (100 = growth as untreated, 0 = no growth, -100 = all killed)
Settings in all cases: 10 µM unless noted
[1] = test system: NCI-H23 lung
[2] = test system: NCI-H226 lung
[3] = test system: NCI-H322M lung
[4] = test system: HOP-62 NSCLC
[5] = test system: NCI-H460 lung
[6] = test system: HOP-92 NSCLC
[7] = test system: A549/ATCC NSCLC
[8] = test system: 786-0 renal
[9] = test system: COLO 205 colon
[10] = test system: NCI-H522 lung

| Structure (SMILES) | growth [1] | growth [2] | growth [3] | growth [4] | growth [5] | growth [6] | growth [7] | growth [8] | growth [9] | growth [10] |
| --- | --- | --- | --- | --- | --- | --- | --- | --- | --- | --- |
| COc1ccc(OC)c(NC(=O)CCCCCCNC(=O)C(O)(O)C(F)(F)F)c1 | 48.6% | 78.7% | 61% | 36.8% | 39% | 28.8% | 47.7% | 50% | 10.5% | – |
| CC(Nc1ncnc2ccc(-c3cnc4cnccn34)cc12)c1ccccc1 (configuration not stated) | 54.8% | 46.9% | 26.4% | – | 61% | 27.1% | 37.6% | 47.9% | 81% | 27.3% |
| COc1ccc2[nH]cc(-c3nc(N)nnc3-c3cn(C)c4ccc(Br)cc34)c2c1 | 43.9% | 34.7% | 53.7% | – | 15.1% | 44% | 35.6% | 24.1% | 20% | 7.41% (active) |
| COc1ccc2[nH]cc(-c3nn4cc(-c5ccncc5)nc4s3)c2c1 | 70.2% | 76.5% | 78.2% | – | 51.3% | 28.9% | 74.6% | 79.8% | 47% | 51% |
| Cc1cc(C)cc(NC2=C(Cl)C(=O)c3nc(C)ccc3C2=O)c1 | 22.1% | 28.5% | 91.7% | – | 93.1% | 118% | 73.7% | 79% | 107% | 19% |
| O=C(Nc1cc(C(F)(F)F)cc(C(F)(F)F)c1)Nc1ccc2oc(=O)ccc2c1 | -0.22% (active) | 18.8% | 13.4% | 23.9% | 6.36% (active) | -26.2% (active) | 15.2% | 10.6% | -12.3% (active) | – |
| CC(=O)Nc1nc(C)c(-c2csc(Nc3ccccc3)n2)s1 | 35.2% | 19.4% | 27.6% | – | 21.8% | 24.6% | 44.3% | 25.7% | 38% | 9.26% (active) |
| CN1CCN(Cc2ccc(NC(=O)c3cncc(C#Cc4cnc5ccc(N6CCOCC6)nn45)c3)cc2C(F)(F)F)CC1 | -65.9% (active) | -62.3% (active) | -11.3% (active) | -79.7% (active) | -80.6% (active) | -25.6% (active) | -84.9% (active) | -80.7% (active) | -87.3% (active) | – |
| CN1CCN(c2ccc(Nc3nc(NCCCNS(=O)(=O)c4cccc(F)c4)c4sccc4n3)cc2)CC1 | 84% | 112% | 68% | – | 19.9% | 58.7% | 44.8% | -24.1% (active) | 27.1% | -1.42% (active) |
| C=C(C)[C@@H]1CC[C@]2(COP(=O)(OCC)OCC)CC[C@]3(C)[C@H](CC[C@@H]4[C@@]5(C)CC[C@H](OP(=O)(OCC)OCC)C(C)(C)[C@@H]5CC[C@]43C)[C@@H]12 | 13.5% | 28.3% | 59.6% | – | 22.3% | 42.2% | 28.4% | 72.8% | 44.2% | 35.5% |
| CCC1=Cc2c(OC)cccc2OC12C=Cc1c(OC)cccc1O2 (configuration not stated) | 39.7% | 58.3% | 43.9% | – | 7.72% (active) | 44% | 25.3% | 50.1% | 17.2% | 14.4% |
| CCOC(=O)c1c(NC(=O)c2cccc(C(F)(F)F)c2)sc2c1CCC(=O)C2 | 16% | 71.8% | 95.1% | – | 27.9% | 29.9% | 28.9% | 98.4% | 15.8% | -4% (active) |
| O=C(N/N=C\c1ccc(F)cc1)c1ccc2nc(-c3ccc(Br)cc3)[nH]c2c1 | 0.752% (active) | 32.9% | 68.1% | 25.1% | -64.4% (active) | 53.3% | -3.93% (active) | -32% (active) | 19.2% | – |
| Cc1cc(NS(=O)(=O)c2ccc(NC(=O)CSc3nc4ccccc4c(=O)n3-c3ccccc3)cc2)no1 | 92.2% | 93.4% | 83.9% | – | 108% | 88.6% | 101% | 104% | 106% | 91.9% |
| CN1CCN(Cc2ccc(NC(=O)c3cncc(C#Cc4cnc5ccc(OC6CCOCC6)nn45)c3)cc2C(F)(F)F)CC1 | -58.7% (active) | -58.4% (active) | -44.7% (active) | – | -77.9% (active) | -31.8% (active) | -77.3% (active) | -89.1% (active) | -82.8% (active) | -75.5% (active) |
| Cc1ccc2c(n1)C(=O)C(Cl)=C(Nc1cc(C(F)(F)F)cc(C(F)(F)F)c1)C2=O | 86% | 84.3% | 105% | – | 95.9% | 92.4% | 101% | 80.3% | 92.5% | 37.4% |
| COC(=O)c1cccc(NC2=C(Cl)C(=O)C(C)=C(C)C2=O)c1 | 92.4% | 85.9% | 100% | – | 101% | 33.9% | 115% | 104% | 114% | 95.8% |
| CCOC(=O)c1cnc2c(-c3ccc(Cl)c(Cl)c3)cnn2c1 | 82% | 80.1% | 90.8% | – | 99.7% | 39.9% | 96.4% | 90.8% | 76.8% | 66.9% |
| COC(=O)CCCNCCCn1ccc2cc(NCc3cccc(-c4ccccc4)c3C)ccc21 | 61.9% | 69.7% | 97.6% | – | 81.8% | 22.3% | 84.9% | 74.2% | 64.4% | 91.7% |
| C/C(=N\NC(N)=S)c1nnn(-c2ccc([N+](=O)[O-])cc2)c1C | 95.4% | 93.1% | 95.3% | – | 100% | 98.7% | 103% | 103% | 103% | 89.6% |
| C#Cc1cc(OC)c(C(=O)Nc2ccc(F)cc2C(=O)Nc2cccc(S(=O)(=O)C(F)(F)F)c2)cn1 | -49.4% (active) | 13.1% | 88.9% | – | 26.6% | -65.7% (active) | -7.6% (active) | -78.7% (active) | 52.2% | -69.3% (active) |
| CC1(C)CC[C@]2(C(=O)O)CC[C@]3(C)C(=CC[C@@H]4[C@@]5(C)CC[C@H](NOCCCN)C(C)(C)[C@@H]5CC[C@]43C)[C@@H]2C1 | 91.1% | 90.3% | 94% | – | 73.3% | 62.3% | 77.9% | 98.6% | 19.6% | 97.2% |
| NS(=O)(=O)c1ccc(Nc2nc(Nc3ccccc3)nc(N3N=C(c4ccc(Cl)cc4)CC3c3ccc(Cl)cc3)n2)cc1 (configuration not stated) | – | 55.1% | 64.5% | – | 20.1% | 75% | 66.7% | 65.8% | 8.73% (active) | 83.6% |
| N#Cc1c(-c2cccs2)cc(-c2cnccn2)nc1SCC(=O)N/N=C/c1ccc(Cl)cc1 | – | 98.1% | 99.3% | 99.1% | 103% | 89.4% | 94.6% | 93.9% | 115% | 93.7% |
| Cc1[nH]c(C(=O)Nc2ccccc2OCc2cccc(C(=O)NC3CCCNC3)c2)c(Cl)c1Cl (configuration not stated) | – | 73.3% | -93.7% (active) | -42.2% (active) | -68.5% (active) | 47.9% | -52.6% (active) | -71.6% (active) | -33.2% (active) | -50.9% (active) |
| Clc1ccc2[nH]cc(-c3nn4cc(-c5cccnc5)nc4s3)c2c1 | – | 96.5% | 98% | 82.2% | 99.9% | 83.6% | 99.4% | 113% | 88.9% | 97.1% |
| Cc1ccc(S(=O)(=O)c2nc(-c3ccc(F)cc3)oc2S(C)(=O)=O)cc1 | – | 83.6% | 95.9% | 99.8% | 101% | 63% | 96.4% | 80.6% | 95.1% | 61% |

Reference: PubChem BioAssay (NCI)
